An excerpt weighted towards active compounds, which were near 0.74% of everything screened.
Tb hexokinase = blocks Trypanosoma brucei hexokinase 1 activity; recombinant TbHK1, G6PDH-coupled NADH A340; AID 1430; inhibition, % at 10 µM; actives 0.11% (n = 220,000);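 active = inhibition of 50% or more in the single-dose primary screen; inactive = inhibition below 50%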
Furin inh = inhibitors of human furin. P09958. purified furin, fluorogenic substrate cleavage. inhibition, % at 20 µM or 30 µM. actives 0.061% (n = 220,000); in the data active = inhibition above about 25%
Redox H2O2 prof = compounds producing H2O2 with reducing agent – biochemical, NIH compound library profiling, artefact control for MLSCN library redox annotation, primary screen. AID 878. activation, % at 10 µM. DTT-dependent redox cycling H2O2, phenol red/HRP absorbance; 100% = 100 µM peroxide control, 0% = buffer. actives 0.03% (n = 200,000);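 active = activation of at least 50% relative to the plate's high and low controls in the primary single-dose screen; inactive = activation below 50%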;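 note: compound incubated with DTT at 0.8 mM final as the reducing agent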
HMGR II inh = blocks class II HMG-CoA reductase of Enterococcus faecalis; purified E. faecalis HMGR, NADPH absorbance 340 nm kinetic; inhibition, % at 10 µM; actives 0.41% (n = 190,000);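 active = inhibition above a set limit, the median over all tested compounds plus 3 SD, cut at about 9.5% in these data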;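 note: enzyme runs in reverse so mevalonate oxidation gives rising NADPH absorbance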
p-CIP stab down = compounds decreasing mouse p/CIP protein stability; Q05BA5; F442A p/CIP-EGFP cells, EGFP fluorescence, 16 h; decrease of EGFP signal, % at 10 µM; actives 0.01% (n = 290,000);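 active = EGFP signal decrease of at least 30% at 10 µM or well 3 SD below plate mean, unless failing retest; inactive = the rest, including hits failing retest or dose response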
p97 ATPase inh = human p97 ATPase inhibition; recombinant p97 ATPase, Kinase-Glo ATP luminescence, 3 h; actives 0.42% (n = 220,000); inhibition, % at 8 µM; P55072; in the data active = inhibition above about 15%
Target sequence (P55072 whole entry, looked up): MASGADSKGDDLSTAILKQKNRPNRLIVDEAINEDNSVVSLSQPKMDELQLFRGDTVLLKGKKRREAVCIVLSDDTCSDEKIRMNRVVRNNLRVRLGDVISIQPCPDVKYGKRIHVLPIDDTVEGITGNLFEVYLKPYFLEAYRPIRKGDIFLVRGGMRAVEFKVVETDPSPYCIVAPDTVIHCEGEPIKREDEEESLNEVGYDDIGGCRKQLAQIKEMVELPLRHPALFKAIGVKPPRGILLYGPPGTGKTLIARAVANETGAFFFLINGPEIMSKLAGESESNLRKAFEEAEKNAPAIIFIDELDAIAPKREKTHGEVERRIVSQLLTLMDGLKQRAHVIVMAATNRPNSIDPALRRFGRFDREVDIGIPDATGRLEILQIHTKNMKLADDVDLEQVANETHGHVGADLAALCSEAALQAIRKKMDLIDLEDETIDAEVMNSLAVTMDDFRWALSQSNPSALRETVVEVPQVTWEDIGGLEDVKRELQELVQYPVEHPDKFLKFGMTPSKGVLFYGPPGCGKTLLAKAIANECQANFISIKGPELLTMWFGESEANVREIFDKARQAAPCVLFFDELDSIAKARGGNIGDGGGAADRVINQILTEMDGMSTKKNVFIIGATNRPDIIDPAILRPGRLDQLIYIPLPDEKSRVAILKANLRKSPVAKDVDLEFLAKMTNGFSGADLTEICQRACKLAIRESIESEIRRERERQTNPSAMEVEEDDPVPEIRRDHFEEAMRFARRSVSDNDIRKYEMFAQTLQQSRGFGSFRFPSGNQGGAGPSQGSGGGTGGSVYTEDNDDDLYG
Numbers stand for hits; . = inactive; / = not tested or not shown.

SMILES	Tb hexokinase	Furin inh	Redox H2O2 prof	HMGR II inh	p-CIP stab down	p97 ATPase inh
O=C(CS(=O)(=O)Cc1ccccc1)NCc1ccco1	.	.	.	9.8	.	.
Cc1ccc(C2C=NN(c3ccccc3)C2=O)cc1 (stereo not drawn)	.	.	.	10	.	.
CCCCN(CC)CCNC(=O)CN(C)S(=O)(=O)c1ccc2c(c1)c(=O)n(C)c(=O)n2C	.	.	.	.	.	15.3
CCOC(=O)c1nn(-c2ccccc2F)c(C)c1C(C)=O	.	.	.	9.8	.	.
O=C(CS(=O)(=O)c1ccccc1)NCc1ccco1	.	.	.	.	.	.
CCOC(=O)c1c(C)[nH]c(C)c1C(=O)CSc1ncccn1	.	.	.	.	.	.
COc1ccc(Cl)cc1NC(=O)CN(c1ccccc1)S(=O)(=O)N(C)C	.	.	.	17	.	.
COC(=O)c1ccc(NC(=O)Nc2ccccc2F)cc1	.	.	.	16.9	.	.
C#CCOCCOCCOCCNc1nc(N2CCN(C(=O)[C@H](CCCCN)n3cc([C@@H](N)CO)nn3)CC2)nc(N2CCN(C(=O)[C@H](Cc3cc4ccccc4[nH]3)n3cc([C@@H](N)Cc4ccc(O)cc4)nn3)CC2)n1	.	.	.	.	.	.
COc1cc(C2NC(=O)CCC2[N+](=O)[O-])c(OC)cc1Br (stereo not drawn)	/	/	/	/	.	/
Cc1nc(N2CCN(c3ccccc3)CC2)[nH]c(=O)c1C	/	/	/	/	.	/
CCCC(=O)Nc1sc(C(=O)Nc2cccc(N)c2)c(C)c1C(=O)OC	.	.	.	17.2	.	.
COC(=O)c1cc(=O)n(-c2ccc(F)cc2)c(=Nc2ccc(F)cc2)s1	.	.	.	11.2	.	.
Cc1ccc(OCCN(C)C(=O)c2cc(COc3ccc(F)cc3F)on2)cc1	/	/	/	/	.	/
COc1cc(CN2CCC(n3nccc3NC(=O)c3ccccc3OC)CC2)ccc1F	/	/	/	/	.	/
COc1cccc(CN2CC(C(=O)NCCCn3ccnc3C)CCC2=O)c1 (stereo not drawn)	/	/	/	/	.	/
ClCC1=Nc2cccc3cccc(c23)N1	.	.	/	/	.	14.8
Cc1cc(C(=O)OCC(=O)NC2CCCCC2)c(C)o1	.	.	51	.	.	.
O=C(CSc1nc(-c2ccccc2)nc2c1Cc1ccccc1O2)Nc1ccc(C(=O)O)cc1	.	.	.	15	.	.
COc1ccc2c(c1)c(C(=O)CN1CCOCC1)c(C)n2C	.	.	.	.	.	.
COc1ccc(NC(=O)c2oc3ccccc3c2NC(=O)C2CC2)cc1	.	.	.	10.8	.	.
CCc1nnc(NC(=O)C2CCCCC2)s1	.	.	.	.	.	.
CCCOP(=O)(OCCC)C1(Nc2ccc(C)cc2)CCCCC1	.	26.0	.	.	.	.
CN(C)c1ccc(/C=C2/C(=O)N(c3ccc([N+](=O)[O-])cc3)N=C2N2CCOCC2)cc1	.	.	.	.	.	31.5
Cc1noc(C)c1S(=O)(=O)N1CCC(C(=O)NCCN2CCC(C)CC2)CC1	.	.	.	11.1	.	.
SMILES	Tb hexokinase	Furin inh	Redox H2O2 prof	HMGR II inh	p-CIP stab down	p97 ATPase inh
Cc1ccc(C)c(S(=O)(=O)C(C#N)c2nc3ccccc3nc2N2CCOCC2)c1 (stereo not drawn)	.	.	.	.	.	.
CC1CCCC(C)N1CC(O)Cn1c2ccccc2c2ccccc21 (stereo not drawn)	/	/	/	/	.	/
Cc1cccc(NC(=O)C(=O)NCc2ccc3c(c2)OCO3)c1C	.	.	.	10.1	.	.
Nc1ccc2c(c1)C/C(=C/c1ccco1)C2=O	.	.	.	.	.	15.3
CCc1cc2cc(C)ccc2nc1SCC(=O)NNC(=O)c1ccco1	/	/	/	/	.	/
O=C(O)C(Nc1nc(C(F)(F)F)nc2ccccc12)c1ccccc1 (stereo not drawn)	/	/	/	/	.	/
O=C(c1ccc2c(Cl)c3c(nc2c1)CCCC3)N1CCC(N2CCCCC2)CC1	.	.	.	11	.	.
COc1ccc(NC(=S)Nc2cccc3cnccc23)cc1	.	.	.	.	.	.
COc1ccc2cc(C(c3nnnn3C3CCCC3)N3CCCCCC3)c3nnnn3c2c1 (stereo not drawn)	.	.	.	11.3	.	.
Cc1ccc(C)c(NNC(N)=S)c1	.	.	.	.	.	.
COc1ccc(NC(=O)CN(c2ccccc2)S(=O)(=O)N(C)C)cc1Cl	.	.	.	.	.	.
CC(CC(=O)Nc1ccc(S(=O)(=O)Nc2ncccn2)cc1)c1ccccc1 (stereo not drawn)	/	/	/	/	.	/
O=C(Nc1ccc(S(=O)(=O)Nc2ccccc2)cc1)C1COc2ccccc2O1 (stereo not drawn)	.	.	.	15	.	.
CCC(C)(C)NC(=O)C(c1ccc(OC)cc1)N(CCOC)C(=O)CCC(=O)Nc1nccs1 (stereo not drawn)	.	.	.	10.3	.	.
CCCCCn1c(N)c(C#N)c2nc3ccccc3nc21	.	.	.	.	.	.
Cc1ccccc1NC(=O)Cn1c(CCC(=O)O)ccc1-c1cccs1	.	.	.	19.1	.	.
CCN(C(=O)c1cc(S(=O)(=O)N2CCOCC2)cn1C)c1cccc(C)c1	/	/	/	/	.	/
COc1ccc(C(=O)N2CCC(C(=O)Nc3ccccc3C)CC2)cc1OC	.	.	.	10.1	.	.
O=C1C=C(c2ccc(Cl)cc2)OC2(CCCC2)O1	.	28.8	.	.	.	.
COc1ccc(OCC(=O)Nc2ccc(N3CCN(Cc4ccccc4F)CC3)cc2)cc1	/	/	/	/	.	/
C=CCC1C=C(C)CC(CC=C)N1 (stereo not drawn)	.	.	.	13.3	.	.
CCN1CCN(C(=O)CN2C(=O)COc3ccc(C)cc32)CC1	/	/	/	/	.	/
O=C(COc1ncnc2cc([N+](=O)[O-])ccc12)NC(=O)NC1CCCCC1	.	.	.	.	.	.
Cn1ncc(Cl)c1C(=O)Nc1cccc(Cl)c1	.	30.0	.	.	.	.
O=C(NCc1ccccc1)C1COc2ccccc2O1 (stereo not drawn)	.	30	.	.	.	.
SMILES	Tb hexokinase	Furin inh	Redox H2O2 prof	HMGR II inh	p-CIP stab down	p97 ATPase inh
CCCCCCCCCC(=O)Nc1cccnc1	.	.	.	10.4	.	.
Cc1cccc(NC(=O)CSc2ccc(-c3ccc4c(c3)OCO4)nn2)c1C	.	.	.	16.6	.	.
Cc1cc(N)n(-c2nc3ccccc3s2)n1	.	.	.	9.6	.	.
Fc1cccc(F)c1/C=N/NC(=S)Nc1cccnc1	.	.	.	.	.	.
O=C(c1cc([N+](=O)[O-])ccc1Cl)N1CCN(c2ccccn2)CC1	.	.	.	11.1	.	.
O=C1c2ccccc2NC(c2ccc(Cl)cc2Cl)N1O (stereo not drawn)	.	.	.	15.2	.	.
Cc1cccc(NNC(N)=S)c1C	.	.	.	10.2	.	.
CC(C)c1ccc(/C=N/n2cnnc2)cc1	.	.	/	/	.	.

Source: PubChem BioAssay
